From PubChem BioAssay (NCI) come the findings set out here.

Common to all, as to assay: NCI-60 one-dose screen, 48 h (100 = growth as untreated, 0 = no growth, -100 = all killed)
Conditions in all cases: 10 µM unless noted

The subject of experiment [1] is SK-MEL-2 melanoma.
For experiment [2], the system named is EKVX NSCLC.
The test system of experiment [3] is SN12C renal.
For experiment [4], the system named is UO-31 renal.
Experiment [5] relates to TK-10 renal.
Experiment [6] relates to ACHN renal.
Experiment [7] relates to CAKI-1 renal.
The subject of experiment [8] is A498 renal.
The test system of experiment [9] is CCRF-CEM leukemia.
Experiment [10] has as its system MOLT-4 leukemia.

The panel holds about 83,000 compounds, 20% with a hit somewhere; the sample as a whole holds those more often.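 Activity criterion: percent growth below 10, measured after cells in 96-well plates were exposed to a single compound concentration for 48 hours.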 Unmarked numbers belong to inactive results. Calls of active or inactive are those of the source.

`c1ccc(-c2cc3cc4ccccc4cn3c2)cc1`: the growth is 90.1% in experiment [1]; 85.3% in [2]; 87.6% in [3]; 60.9% in [4]; 101% in experiment [5]; 89.6% in experiment [6]. Further, the growth is 84.7% in experiment [7], 96.3% in experiment [8], 90.2% in experiment [9] and 83.2% in experiment [10].
Turning to `Nc1nc(-c2ccccc2)nc(N)c1N=O`, the growth is 88% in experiment [1]; 89.1% in [2]; 74% in experiment [3]; 45.8% in experiment [4]; 51.6% in experiment [5]; 58.9% in [6]. In addition, the growth was 32.4% in experiment [7], 112% in experiment [8], 34.8% in experiment [9] and 58.1% in [10].
Regarding `O=C(O)c1ccc2c(c1)C(=O)c1ccccc1C2=O`, the growth in [1] is 105%; in [2], 102%; in experiment [3], 94.6%; in experiment [4], 87%; in experiment [5], 105%; in experiment [6], 103%. The growth in experiment [7] was 96.4%; in [8], 71.8%; in experiment [9], 108%; in [10], 94.4%.
Regarding `CN(C)c1ccc2cc3c(cc2c1)Oc1ccccc1N3.[Cl][Zn][Cl]`, the growth in experiment [1] is 89.5%; in experiment [2], 89.9%; in experiment [3], 89.3%; in [4], 5.78% (active); in experiment [5], 77.4%; in experiment [6], 70.9%. Also, the growth in [7] was 54.2%; in experiment [8], 115%; in [9], 31.4%; in [10] it was 24.7%.
Consider `S=C=Nc1ccc(N2CCOCC2)cc1`, for which the growth in experiment [1] was 97.8%; in [2] it was 91.7%; in experiment [3], 104%; in experiment [4] it was 84.5%; in experiment [5] it was 93.2%; in experiment [6], 96.1%. Moreover, the growth in [7] is 95.9%; in experiment [8], 96.5%; in experiment [9], 80.6%; in [10], 92.5%.
Take `O=C(Nc1ccc(Cl)c(Cl)c1)OCc1ccco1`: the growth is 28.9% in experiment [1]; 56.9% in experiment [2]; 48.8% in experiment [3]; 36.1% in experiment [4]; 58.2% in experiment [5]; 32.5% in experiment [6]. The growth in experiment [7] is 25.4%; in experiment [8], 71.5%; in experiment [9], 39.3%; in experiment [10], 34.1%.
On to `Cc1ccc2c(c1)sc(-c1ccc(N(C)C)cc1)[n+]2C`, for which the growth in experiment [1] was 0.0539% (active); in experiment [2] it was 6.29% (active); in experiment [3], 3.59% (active); in [4], 65.1%; in experiment [5] it was 14.8%; in [6], 63.6%. The growth in experiment [7] was 72.3%; in [8] it was -6.25% (active); in [9] it was 10.7%; in [10], -42.4% (active).
For the molecule `CCCCOS(=O)(=O)c1ccccc1`, the growth in experiment [1] is 99.9%; in experiment [2] it was 108%; in experiment [3], 100%; in experiment [4] it was 99.8%; in [5], 106%; in experiment [6], 103%. For the same molecule, the growth in experiment [7] was 93.2%; in [8], 128%; in experiment [9], 110%; in [10] it was 166%.
With `COC1=CC(=O)c2c(O)c3c(c(O)c2C1=O)CC(C)(O)OC3` (stereo not given), the growth in experiment [1] is -6.4% (active); in experiment [2] it was 23.2%; in experiment [3], 34.7%; in experiment [4], 33.8%; in experiment [5], 66.1%; in experiment [6] it was 27.6%. The growth in [7] was 34.4%; in experiment [8] it was 68.3%; in [9], 19.5%; in experiment [10] it was 14.5%.
As to `Cc1cc(I)nc2ccccc12`, the growth was 110% in [1]; 101% in [2]; 109% in experiment [3]; 91.7% in [4]; 113% in experiment [5]; 107% in experiment [6]. The growth in [7] is 98.7%; in experiment [8], 117%; in experiment [9], 92.2%; in [10], 101%.
Consider `CC12CCC(O)CC1=CCC1C2CCC2(C)C3=NN=CC3CC12` (stereo not given), for which the growth in experiment [1] was 118%; in experiment [2], 81.9%; in [3], 105%; in [4], 105%; in experiment [5], 108%; in experiment [6], 97.7%. Also, the growth is 127% in [7], 124% in [8], 91% in experiment [9] and 83.8% in experiment [10].
As to `CCN(CC)CC(O)c1cc(-c2ccc(Cl)cc2)nc2cc(Cl)ccc12` (stereo not given), the growth was 22.7% in experiment [1]; 60.5% in experiment [2]; 29.6% in experiment [3]; 35.2% in [4]; 20.6% in experiment [5]; 7.25% (active) in [6]. Besides, the growth in experiment [7] was -16.5% (active); in [8], 64.6%; in [9] it was 3.88% (active); in experiment [10], -18.3% (active).
Turning to `COc1cc(/C=C/C(=O)CC(=O)/C=C/c2ccc(O)c(OC)c2)ccc1O`, the growth in experiment [1] is 81.1%; in [2], 67.6%; in [3] it was 79%; in experiment [4] it was 13%; in [5], 69.7%; in [6], 72.9%. For the same molecule, the growth in [7] is 64.3%; in experiment [8], 101%; in [9] it was 5.28% (active); in experiment [10], 31.4%.
